Assay results from PubChem BioAssay.

Target: PEG-3 (UniProt Q6IN02)
Assay: Peg3 promoter luciferase inhibitors, potency, dose response, cell-based, HeLa, CREF/GAPDH counter-screen panel (AID 624167)
Details: HeLa PEG-Prom luciferase reporter, overnight, CREF/GAPDH counter-screens; run 1, dose range 1, at 100 µM (top of the series)

Chain of PEG-3 (Q6IN02 whole entry, looked up): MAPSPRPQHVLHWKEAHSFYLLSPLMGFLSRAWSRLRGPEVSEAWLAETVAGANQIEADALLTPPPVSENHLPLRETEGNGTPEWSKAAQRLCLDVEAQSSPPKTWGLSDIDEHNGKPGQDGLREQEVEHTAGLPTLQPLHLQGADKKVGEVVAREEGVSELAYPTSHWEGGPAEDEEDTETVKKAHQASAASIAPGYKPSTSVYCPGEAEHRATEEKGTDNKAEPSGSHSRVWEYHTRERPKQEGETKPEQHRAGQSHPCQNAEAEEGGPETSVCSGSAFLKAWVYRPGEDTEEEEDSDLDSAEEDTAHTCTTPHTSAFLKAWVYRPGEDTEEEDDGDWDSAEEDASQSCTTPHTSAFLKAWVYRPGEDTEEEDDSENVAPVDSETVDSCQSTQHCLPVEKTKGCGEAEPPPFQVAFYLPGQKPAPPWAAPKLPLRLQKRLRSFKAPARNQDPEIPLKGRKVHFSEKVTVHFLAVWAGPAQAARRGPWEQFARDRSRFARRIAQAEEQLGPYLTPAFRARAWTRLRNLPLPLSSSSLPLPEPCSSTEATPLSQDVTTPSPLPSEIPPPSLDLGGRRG

**Q.** How did the inhibition turn out when `CC1=CC2/C=C(\C)CCC(O)C(O)/C=C/C(=O)C23C(=O)NC(CC(C)C)C3C1C` (stereo unspecified) was run?
**A.** 102%

**Q.** With `C=Cc1cc(OC)c2c(c1)c(=O)oc1c2cc(OC)c2c(O)ccc(C3OC(C)C(O)C(C)(O)C3O)c21` (stereo unspecified) as the compound, how does the inhibition read?
**A.** 101%

**Q.** `COc1cccc(C2CC3C(=O)C=CC2N3Cc2ccccc2)c1` (stereo unspecified) was tested. Which inhibition did it give?
**A.** 101%

**Q.** `CC(C)(C)n1nnnc1C(CCc1ccccc1)N1CCC(n2c(=O)[nH]c3ccccc32)CC1` (stereo unspecified) was tested. Which inhibition did it give?
**A.** 86.4%

**Q.** For `COc1cc2nc(CN3CC=C(c4ccccc4)CC3)[nH]c(=O)c2cc1OC`, which inhibition is on record?
**A.** 93.8%

**Q.** `CCN(CC)C(=O)c1ccc(NC(=O)Nc2ccccc2F)cc1` was tested. Which inhibition did it give?
**A.** 82.1%

**Q.** For `O=Cc1cn(Cc2ccc(F)cc2)c2ccccc12`, which inhibition is on record?
**A.** 26.6%

**Q.** `Cc1ccc(S(=O)(=O)c2nc(-c3ccccc3Cl)oc2N(C)C2CCN(C)CC2)cc1` was tested. Which inhibition did it give?
**A.** 99.3%

**Q.** With `CC(=O)OC1(C)CC(C)C(=O)C(C(O)CC2CC(=O)NC(=O)C2)C1` (stereo unspecified) as the compound, how does the inhibition read?
**A.** 96.1%

**Q.** With `CCC1(OC(=O)CN)C(=O)OCc2c1cc1n(c2=O)Cc2cc3ccccc3nc2-1` (stereo unspecified) as the compound, how does the inhibition read?
**A.** 100%

**Q.** Which inhibition does the source give for `C[C@@H]1O[C@@H](O[C@@H]2C=C3CCC4C(CC[C@]5(C)[C@@H](c6ccc(=O)oc6)CC[C@]45O)[C@@]3(C)CC2)[C@H](O)[C@H](O)[C@H]1O` (stereo partly specified) here?
**A.** 99.3%

**Q.** Which inhibition does the source give for `COc1ccc(-n2nnnc2C(C2CC2)N2CCC(n3c(=O)[nH]c4ccccc43)CC2)cc1` (stereo unspecified) here?
**A.** 93.8%

**Q.** With `N#Cc1ccc(Cn2cc(C=O)c3ccccc32)cc1` as the compound, how does the inhibition read?
**A.** 90.2%

**Q.** For `O=C1NC2C(=CC(O)C(O)C2O)c2cc3c(c(O)c21)OCO3` (stereo unspecified), which inhibition is on record?
**A.** 99.4%

**Q.** With `O=Cc1cn(Cc2ccc([N+](=O)[O-])cc2)c2ccccc12` as the compound, how does the inhibition read?
**A.** 1.6%

**Q.** How did the inhibition turn out when `CC[C@@H](O)C[C@H]1CCC[C@@]2(C[C@@H]3OC(=O)/C=C/[C@@](C)(O)[C@@H](O)[C@H](C)[C@@H](O)[C@H](OC4CCC(N(C)C)C(C)O4)[C@@H](O)[C@](C)(O)CCCCC/C=C/[C@@H]4CC(C)(C)O[C@@]4(O)C[C@H](O2)[C@H]3C)O1` (stereo partly specified) was run?
**A.** 98.9%
